The campaign covered roughly 91,000 compounds. About 310 (0.34%) were called active. Only a selection was taken, and actives are over-represented in it overall. Unmarked numbers belong to inactive results. Cut-off read from the data, not from the text of the source: active = inhibition above about 80%; inactive = the rest.

Sequence of Bifunctional epoxide hydrolase 2 (Homo sapiens) (P34913 whole entry, looked up): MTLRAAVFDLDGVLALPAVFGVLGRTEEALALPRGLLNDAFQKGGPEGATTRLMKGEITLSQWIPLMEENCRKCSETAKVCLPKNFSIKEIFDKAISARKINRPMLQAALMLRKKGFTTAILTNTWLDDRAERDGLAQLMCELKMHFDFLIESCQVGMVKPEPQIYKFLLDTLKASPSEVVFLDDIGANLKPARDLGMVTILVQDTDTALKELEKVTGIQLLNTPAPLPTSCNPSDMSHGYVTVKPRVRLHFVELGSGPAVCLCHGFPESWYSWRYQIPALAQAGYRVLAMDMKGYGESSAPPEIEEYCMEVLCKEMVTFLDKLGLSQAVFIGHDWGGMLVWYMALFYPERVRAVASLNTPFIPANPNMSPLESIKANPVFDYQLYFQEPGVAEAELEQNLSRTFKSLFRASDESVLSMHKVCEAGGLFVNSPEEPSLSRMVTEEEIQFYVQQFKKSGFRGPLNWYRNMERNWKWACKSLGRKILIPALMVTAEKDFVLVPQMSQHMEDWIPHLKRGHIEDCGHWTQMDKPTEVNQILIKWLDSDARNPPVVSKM

This experiment addresses Bifunctional epoxide hydrolase 2 (Homo sapiens) (UniProt P34913). The experiment can be described thus: soluble epoxide hydrolase inhibitors, primary screen, biochemical, human sEH (AID 707). As to conditions: recombinant human sEH enzymatic activity assay; at 2 µM; stronger effect = higher value.
A word on the inhibition: it is the drop in the measured response relative to a control, in per cent. Turning to `COc1ccc2c(c1OC)C(=O)c1ccccc1C2=O`, the inhibition was -2.2%.

As for `Cc1cccc(NC(=S)Nc2ccc(Br)cc2)c1`, the inhibition was 17.8%.

In the case of `Cc1cc(C(=O)OCC(=O)Nc2ccc(F)c(F)c2)c(C)o1`, the inhibition was 7.9%.

For `C/C(=N\NS(=O)(=O)c1cccc([N+](=O)[O-])c1)c1cc2ccccc2o1`, the inhibition was 7.3%.

As for `C=CCNC(=O)c1sc(SC)cc1-c1ccc(Cl)cc1`, the inhibition is -13.7%.

Take `Cc1ccccc1C(=O)N1CCC(C(=O)Nc2ccc(S(=O)(=O)N(C)C(C)C)cc2)CC1`: the inhibition was 83.8% (active).

Take `COc1cccc(NC(=O)Cc2ccc(C)cc2)c1`: the inhibition is 1.6%.

On to `CN(C)/C=C(\C#N)C(=O)c1cccnc1Oc1ccc(F)cc1F`, for which the inhibition is 12.8%.

Turning to `CCOc1ccc(C(=O)NC2CCN(S(=O)(=O)CC)CC2)cc1`, the inhibition was -0.5%.

Consider `CO/N=C/c1ccc(N2CCN(C(=O)c3cccc(Cl)c3)CC2)c([N+](=O)[O-])c1`, for which the inhibition was -9.1%.

For `CCNC(=S)Nc1cccc(Cl)c1C`, the inhibition was -0.5%.

In the case of `O=[N+]([O-])c1ccccc1NCc1ccc(Cl)cc1`, the inhibition was -1%.

With `COc1ccc2c(c1)SC(C)CC2=O` (stereo not drawn), the inhibition was -11.8%.

For `O=[N+]([O-])c1ccc(NCCCN2CCOCC2)c(Cl)c1`, the inhibition is 19.3%.

In the case of `COC(=O)CN(C(=S)Nc1ccc(Cl)cc1)C1CC(=O)N(c2ccc(OC)cc2)C1=O` (stereo not drawn), the inhibition is 12.2%.

For the compound `O=C(CCCN1C(=O)c2cccc3cccc(c23)C1=O)N1CCN(Cc2ccc3c(c2)OCO3)CC1`, the inhibition was 5.9%.

Regarding `c1ccc2c(CSCc3nc4ccccc4[nH]3)cccc2c1`, the inhibition is 10.5%.

With `O=C1c2ccccc2C(=O)c2c1cccc2N1CCN(CCO)CC1`, the inhibition was 5.4%.

`CCOc1ccc(NC(=O)Nc2ccc(N(C)C(C)=O)cc2)cc1`: the inhibition was 82.3% (active).

Regarding `COC(=O)C(NC(=O)c1ccc(OC)cc1)(Nc1ncc(S(=O)(=O)c2ccc([N+](=O)[O-])cc2)s1)C(F)(F)F` (stereo not drawn), the inhibition is -1.7%.

As to `Cc1cccc(-n2cnc(C(=O)Nc3cccnc3)c2)n1`, the inhibition was -6.9%.

With `Clc1ccc(-c2cc(COc3ccccc3)no2)cc1Cl`, the inhibition was -1.1%.

For the compound `CCOc1cccc(SCc2noc(C(=O)NC(C)C)c2C(=O)O)c1`, the inhibition was -1.8%.

Turning to `COc1ccc(OCC(=O)NN2Cc3ccccc3C2=N)cc1`, the inhibition is 4.7%.

Regarding `O=C(CN1C(=O)NC(Cc2ccccc2)(Cc2ccccc2)C1=O)NCC1CCCCC1`, the inhibition is -8.9%.

Turning to `O=C(CCc1ccc(S(=O)(=O)N2CCOCC2)cc1)Nc1ccc2ccccc2c1`, the inhibition was 21.6%.

On to `CC(C)(CCl)C(=O)Nc1ccc(Sc2ccc(F)cc2)cc1`, for which the inhibition was 28.4%.

Regarding `CN(C)c1ccc(NC(=S)N(CCc2ccccc2)C2CC(=O)N(c3c(Cl)cccc3Cl)C2=O)cc1` (stereo not drawn), the inhibition is 7.8%.

`COCCCn1c(SCc2cccc(OC)c2)nc2cc(OC)c(OC)cc2c1=N`: the inhibition is 7.8%.

Regarding `Cc1cccc(NC(=O)Nc2cccc(Oc3c(F)c(F)c(F)c(F)c3F)c2)c1`, the inhibition was 80.6% (active).

`COc1ccc(Cl)cc1NC(=O)CN(C)C(=O)CNC(=O)C12CC3CC(CC(C3)C1)C2`: the inhibition is 15.5%.

In the case of `N#Cc1ccc(-c2ccc(Cl)cc2)nc1Oc1ccc(F)cc1`, the inhibition is 7.8%.

For the compound `N#Cc1cc([N+](=O)[O-])ccc1Oc1cccc(/C=N/NC(=O)c2ccc(Cl)cc2)c1`, the inhibition is 18.1%.

For `Cc1ccccc1CSCCNC(=O)c1ccc(Cl)c(S(=O)(=O)N2CCOCC2)c1`, the inhibition is 83.4% (active).

With `COc1cc(OC)c(/C=N/NC(=O)c2ccc([N+](=O)[O-])cc2)cc1Br`, the inhibition was 35.2%.

Take `Cc1cc([N+](=O)[O-])c(NC2CCCCC2)c([N+](=O)[O-])c1`: the inhibition was -4.6%.

`C=CCOC(=O)C1=C(C)NC(C)=C(C(=O)OCC=C)C1c1cccs1`: the inhibition is -5.1%.

Consider `CC(CC(=O)Nc1cc(C(F)(F)F)ccc1Cl)c1ccccc1` (stereo not drawn), for which the inhibition was 49.5%.

For `NC(=O)N1CCCC1C(=O)Nc1ccc(Cl)c(Cl)c1` (stereo not drawn), the inhibition is 6.3%.

For `Cc1nn(-c2ccccn2)c2c1C(c1ccncc1)C1=C(CC(C)(C)CC1=O)N2` (stereo not drawn), the inhibition is -0.7%.

As for `O=C(CSCc1ccc([N+](=O)[O-])cc1)Nc1cccc(C(=O)Nc2ccccc2C(=O)O)c1`, the inhibition is -3.9%.

On to `C=CCOc1c2ccc(C(=O)N(CC)c3ccc(OC)cc3)cc2nn1C`, for which the inhibition is 10.6%.

Turning to `CCOc1ccc(Nc2nc(Cc3nnc(SCC(=O)NC4CCCC4)n3C)cs2)cc1`, the inhibition was 10.9%.

Regarding `Cc1cccc(NC(=O)c2ccc(OCC(=O)NCc3ccccc3)cc2)c1C`, the inhibition is 3.8%.

Consider `Cc1ccc(-c2nc3ccccc3[nH]2)cc1NC(=O)c1sc2ccccc2c1Cl`, for which the inhibition is 10.9%.

With `Cc1cc2cc3c(N)[nH]nc3nc2cc1C`, the inhibition was 4.3%.

On to `CC(=O)N(C)c1ccc(NC(=O)C(F)(F)F)cc1`, for which the inhibition was 3.7%.

As for `CCOc1ccc(NC(=O)Nc2cc(C)on2)cc1`, the inhibition is 2.9%.

With `CCC(C)n1c(-c2cc(OC)c(OC)c(OC)c2)nc2nc3ccccc3nc21` (stereo not drawn), the inhibition was -0.7%.

As for `CC1Cc2ccccc2N1CC(=O)Nc1ccc2c(c1)OC(F)(F)O2` (stereo not drawn), the inhibition is 49.2%.

With `Cc1cc([N+](=O)[O-])c(N2CCC[C@@H]2C(=O)O)c([N+](=O)[O-])c1`, the inhibition was 3.1%.

With `COCc1cc(C)nc2sc3c(=O)n(-c4cccc5ccccc45)nnc3c12`, the inhibition is 3.4%.

Turning to `O=C1CCN(C(=O)Nc2ccccc2)N1`, the inhibition was 2.7%.

Turning to `COc1ccc(SCc2noc(C(=O)NCC3CCCO3)c2C(=O)O)cc1` (stereo not drawn), the inhibition was 1.5%.

As for `CC(C)C(NS(=O)(=O)c1cccs1)C(=O)Nc1nc(C(C)(C)C)cs1` (stereo not drawn), the inhibition is 3.1%.

Turning to `CN(C)/C(CN1CCCCC1)=C1\N=C(c2ccccc2)OC1=O`, the inhibition was 6.9%.

For `CCCCNCc1ccc(SC)cc1`, the inhibition was 10.8%.

For `O=C(Cc1ccc2c(c1)CCCC2)Nc1ccccc1Cl`, the inhibition was 7.7%.

As to `Cc1[nH]n(-c2ccccc2)c(=O)c1CCOC(=O)c1ccc(C(F)(F)F)cc1`, the inhibition was 7.1%.

For the compound `CC(Oc1ccc(Cl)cc1Cl)C(=O)/C=C/N(C)C` (stereo not drawn), the inhibition was 15.1%.

As to `O=C(CCNS(=O)(=O)c1ccccc1C(F)(F)F)NCc1ccc2c(c1)OCO2`, the inhibition is -4.3%.

Consider `CNS(=O)(=O)c1cnccc1N1CCN(c2cccc(C)c2)CC1`, for which the inhibition is 13.4%.

On to `O=C(/C=C/c1cc2c(cc1Br)OCO2)NCc1ccc(Cl)cc1`, for which the inhibition was 85.9% (active).

For the compound `C=CCn1c(-c2ccc(Cl)cc2)ccc(C#N)c1=O`, the inhibition was -0.8%.

As for `Cc1ccc(/C=N/NC(=O)C(NC(=O)c2ccccc2)c2n[nH]c(=O)c3ccccc23)cc1` (stereo not drawn), the inhibition was -0.8%.

Turning to `O=C(NCCCN1CCCCC1)c1ccc2c(c1)NC(=O)C(N1CCOCC1)S2` (stereo not drawn), the inhibition was 10%.

Consider `N#C/C(=C(/O)Cc1cccc2ccccc12)c1nc2ccccc2s1`, for which the inhibition is -15.9%.

Turning to `COc1cnc(SCc2ccc(Cl)c(Cl)c2)nc1Cl`, the inhibition is -5.2%.

Take `COc1ccc(C(=S)Nc2ccccc2)cc1`: the inhibition was 4.8%.

Take `CN(C(=O)CSc1nc(C2CC2)nc2ccccc12)c1nc(-c2ccccc2)cs1`: the inhibition is 4.4%.

For `CCn1c2ccccc2c2cc(NC(=O)C/C(C)=N/NC(=O)c3ccccc3N)ccc21`, the inhibition was 4.8%.

As to `O=C(NC1CCCCC1)c1cc([N+](=O)[O-])ccc1N1CCOCC1`, the inhibition was 2.6%.

With `Cc1cccc(N(C(=O)Cc2cccs2)C(C(=O)NC2CCCC2)c2ccsc2)c1` (stereo not drawn), the inhibition is 1.9%.

As to `O=C(COc1ccc(Cl)cc1)NCCC1=CCCCC1`, the inhibition was 14.4%.

As to `COc1ccc(C(=O)NCCc2ccc(S(N)(=O)=O)cc2)cc1OC`, the inhibition was 6.9%.

For the compound `O=C(c1cccc(F)c1)N1CCN(c2ccc([N+](=O)[O-])c(N3CCCCC3)c2)CC1`, the inhibition was 6.5%.

`COc1ccc(C)cc1NC(=O)CCC(=O)Nc1nnc(C(F)(F)F)s1`: the inhibition was 15.2%.

For `O=C(/C=C/c1ccccc1)N/C(=C/c1ccccc1)C(=O)Nc1ccccc1O`, the inhibition is 2.8%.

Turning to `CCOC(=O)C1=C(CN2CCc3ccccc32)NC(=O)NC1c1cc(C)ccc1C` (stereo not drawn), the inhibition was -4.9%.

Take `COC(=O)c1ccc(C(=O)Nc2cc(Cl)ccc2Cl)cc1NC(=O)c1ccccc1C`: the inhibition is -1.7%.

Regarding `O=C(NNS(=O)(=O)c1ccc(Cl)cc1)C1CCN(Cc2ccccc2)CC1`, the inhibition was -4%.

In the case of `Cc1ccc(NC(=S)Nc2ncccc2C)c(C)c1`, the inhibition is 6.9%.

With `Cc1ccccc1OCc1nnc(SCC(=O)N2c3ccccc3Sc3ccc(Cl)cc32)o1`, the inhibition was -2.3%.

With `O=C(Cc1cccc2ccccc12)Nc1ccc2oc(-c3ccccc3)nc2c1`, the inhibition is 50%.

Consider `O=C(Nc1ccn(Cc2ccccc2F)n1)c1ccc(COc2ccc(Cl)cc2Cl)o1`, for which the inhibition is 1.6%.

As for `Cc1ccc(-n2nc(N)c3c(=O)oc(N(C)C)nc32)cc1`, the inhibition was 10.2%.

For the compound `COC(=O)c1ccccc1OCC(=O)N1CCN(c2ccc(Cl)cc2)CC1`, the inhibition was 46.4%.

For the compound `Cc1ccc(-c2nnc(-n3nnc4ccccc43)c3ccccc23)cc1`, the inhibition is -3.9%.

Take `O=C(CNC(=O)Cc1ccccc1)NCC(=O)OCC(=O)c1ccccc1Cl`: the inhibition was -0.5%.

For the compound `CCOC(=O)c1ccc(NC(=O)CSc2nnc(COc3ccccc3OC)n2C)cc1`, the inhibition is 9.6%.

`CCc1ccc(/C=N/NC(=O)c2ccc(OC3CCCC3)cc2)s1`: the inhibition is 95.6% (active).

As to `O=C(NCCSCc1ccccc1)c1ccc(Cl)c(S(=O)(=O)N2CCOCC2)c1`, the inhibition was 78.5%.

`CC(=O)c1cn(CCCCCCCCCCn2cc(C(C)=O)c(=O)[nH]c2=O)c(=O)[nH]c1=O`: the inhibition is -2%.

Regarding `O=C(CSc1ccc(/C=N/NC(=O)c2cccc(F)c2)o1)Nc1ccccc1`, the inhibition is 79%.

Regarding `COc1cc(C2C(C(=O)OCCC#N)=C(C)NC3=C2S(=O)(=O)c2ccccc23)cc(OC)c1OC` (stereo not drawn), the inhibition was 8.9%.

Regarding `CNC(=S)NNC(=O)c1sccc1OCc1ccccc1`, the inhibition was -3.9%.

Regarding `COC(=O)CNC(=O)c1ccccc1[N+](=O)[O-]`, the inhibition was -15.7%.

As for `Cc1cc(Nc2ccccc2)nc(N)n1`, the inhibition was 3%.

Values taken from PubChem BioAssay AID707 (Columbia University Molecular Screening Center, 2007).
